# Test results from PMC11006913.
# Changes are numbered by the printed parent chain.
# Key:
# Experiment in all cases: PBM; 200 nM protein, PBS
# Settings in all cases: dsDNA, one strand shown
# [1] = molecular target: NKX2-5 (Homo sapiens, UniProt P52952 125-210, R139K)
# [2] = molecular target: T1, NKX2-4 (Homo sapiens, UniProt Q9H2Z4 175-261, P217L)
# T1 sequence: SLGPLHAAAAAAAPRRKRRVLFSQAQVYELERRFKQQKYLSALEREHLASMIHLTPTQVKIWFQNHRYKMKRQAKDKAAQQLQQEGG
# [3] = molecular target: T2, NKX2-4 (Homo sapiens, UniProt Q9H2Z4 175-261, T231S)
# T2 sequence: T1 sequence with L43P, T57S
# [4] = molecular target: T3, NKX2-4 (Homo sapiens, UniProt Q9H2Z4 175-261)
# T3 sequence: T1 sequence with L43P
# [5] = molecular target: T4, NKX2-4 (Homo sapiens, UniProt Q9H2Z4 175-261, R246Q)
# T4 sequence: T1 sequence with L43P, R72Q
# [6] = molecular target: NKX2-5 (Homo sapiens, UniProt P52952 125-210)
# [7] = molecular target: T5, VENTX (Homo sapiens, UniProt O95231 78-163, R121Q)
# T5 sequence: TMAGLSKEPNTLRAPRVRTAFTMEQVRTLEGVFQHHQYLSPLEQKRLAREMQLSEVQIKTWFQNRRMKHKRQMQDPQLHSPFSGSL
# [8] = molecular target: T6, VENTX (Homo sapiens, UniProt O95231 78-163)
# T6 sequence: T5 sequence with Q44R
# [9] = molecular target: T7, VENTX (Homo sapiens, UniProt O95231 78-163, Y115F)
# T7 sequence: T5 sequence with Y38F, Q44R
# [10] = molecular target: ALX1 (Homo sapiens, UniProt Q15699 118-204, L144V)
# [11] = molecular target: ALX1 (Homo sapiens, UniProt Q15699 118-204, L144R)
# [12] = molecular target: ALX1 (Homo sapiens, UniProt Q15699 118-204)
# [13] = molecular target: T8, NKX2-6 (Homo sapiens, UniProt A6NCS4 118-204, R150C)
# T8 sequence: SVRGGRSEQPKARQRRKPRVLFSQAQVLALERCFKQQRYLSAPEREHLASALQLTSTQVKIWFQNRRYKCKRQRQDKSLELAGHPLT
# [14] = molecular target: T9, NKX2-6 (Homo sapiens, UniProt A6NCS4 118-204)
# T9 sequence: T8 sequence with C33R
# [15] = molecular target: T10, NKX2-6 (Homo sapiens, UniProt A6NCS4 118-204, F151L)
# T10 sequence: T8 sequence with C33R, F34L
# NKX2-5 (Homo sapiens, UniProt P52952 125-210), sequence (P52952 125-210): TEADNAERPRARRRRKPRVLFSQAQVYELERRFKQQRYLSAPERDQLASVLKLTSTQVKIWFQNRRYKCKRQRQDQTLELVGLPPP
# NKX2-5 (Homo sapiens, UniProt P52952 125-210, R139K), sequence (P52952 125-210 R139K): as the sequence (P52952 125-210) above, with R15K counted along it
# ALX1 (Homo sapiens, UniProt Q15699 118-204, L144V), sequence (Q15699 118-204 L144V): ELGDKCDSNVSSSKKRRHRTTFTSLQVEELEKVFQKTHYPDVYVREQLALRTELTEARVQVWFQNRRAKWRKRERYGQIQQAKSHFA
# ALX1 (Homo sapiens, UniProt Q15699 118-204, L144R), sequence (Q15699 118-204 L144R): as the sequence (Q15699 118-204 L144V) above, with V27R counted along it
# ALX1 (Homo sapiens, UniProt Q15699 118-204), sequence (Q15699 118-204): as the sequence (Q15699 118-204 L144V) above, with V27L counted along it
sequence,measurement,setting,value
TACCGGTA,binding signal,[1],"8.84 upbm affinity estimate (log intensity, higher = more binding, comparable within an allelic series)"
same,binding signal,[2],"9.99 upbm affinity estimate (log intensity, higher = more binding, comparable within an allelic series)"
same,binding signal,[3],"10.1 upbm affinity estimate (log intensity, higher = more binding, comparable within an allelic series)"
same,binding signal,[4],"9.94 upbm affinity estimate (log intensity, higher = more binding, comparable within an allelic series)"
same,binding signal,[5],"10.1 upbm affinity estimate (log intensity, higher = more binding, comparable within an allelic series)"
same,binding signal,[6],"8.86 upbm affinity estimate (log intensity, higher = more binding, comparable within an allelic series)"
CCGGTGGC,binding signal,[1],"8.61 upbm affinity estimate (log intensity, higher = more binding, comparable within an allelic series)"
same,binding signal,[7],"7.92 upbm affinity estimate (log intensity, higher = more binding, comparable within an allelic series)"
same,binding signal,[8],"8.15 upbm affinity estimate (log intensity, higher = more binding, comparable within an allelic series)"
same,binding signal,[9],"8 upbm affinity estimate (log intensity, higher = more binding, comparable within an allelic series)"
same,binding signal,[10],"6.52 upbm affinity estimate (log intensity, higher = more binding, comparable within an allelic series)"
same,binding signal,[11],"6.41 upbm affinity estimate (log intensity, higher = more binding, comparable within an allelic series)"
same,binding signal,[12],"6.47 upbm affinity estimate (log intensity, higher = more binding, comparable within an allelic series)"
same,binding signal,[6],"8.93 upbm affinity estimate (log intensity, higher = more binding, comparable within an allelic series)"
CGGTGCAG,binding signal,[1],"8.83 upbm affinity estimate (log intensity, higher = more binding, comparable within an allelic series)"
same,binding signal,[2],"9.49 upbm affinity estimate (log intensity, higher = more binding, comparable within an allelic series)"
same,binding signal,[3],"9.46 upbm affinity estimate (log intensity, higher = more binding, comparable within an allelic series)"
same,binding signal,[4],"9.46 upbm affinity estimate (log intensity, higher = more binding, comparable within an allelic series)"
same,binding signal,[5],"9.48 upbm affinity estimate (log intensity, higher = more binding, comparable within an allelic series)"
same,binding signal,[6],"8.91 upbm affinity estimate (log intensity, higher = more binding, comparable within an allelic series)"
ATAATGGG,binding signal,[1],"10.9 upbm affinity estimate (log intensity, higher = more binding, comparable within an allelic series)"
same,binding signal,[7],"11.4 upbm affinity estimate (log intensity, higher = more binding, comparable within an allelic series)"
same,binding signal,[8],"12.4 upbm affinity estimate (log intensity, higher = more binding, comparable within an allelic series)"
same,binding signal,[9],"11.4 upbm affinity estimate (log intensity, higher = more binding, comparable within an allelic series)"
same,binding signal,[6],"11 upbm affinity estimate (log intensity, higher = more binding, comparable within an allelic series)"
AGTCCGGG,binding signal,[1],"9.14 upbm affinity estimate (log intensity, higher = more binding, comparable within an allelic series)"
same,binding signal,[2],"9.61 upbm affinity estimate (log intensity, higher = more binding, comparable within an allelic series)"
same,binding signal,[3],"9.48 upbm affinity estimate (log intensity, higher = more binding, comparable within an allelic series)"
same,binding signal,[4],"9.52 upbm affinity estimate (log intensity, higher = more binding, comparable within an allelic series)"
same,binding signal,[5],"9.63 upbm affinity estimate (log intensity, higher = more binding, comparable within an allelic series)"
same,binding signal,[6],"9.09 upbm affinity estimate (log intensity, higher = more binding, comparable within an allelic series)"
CCTGGGCC,binding signal,[1],"8.72 upbm affinity estimate (log intensity, higher = more binding, comparable within an allelic series)"
same,binding signal,[7],"7.97 upbm affinity estimate (log intensity, higher = more binding, comparable within an allelic series)"
same,binding signal,[8],"8.01 upbm affinity estimate (log intensity, higher = more binding, comparable within an allelic series)"
same,binding signal,[9],"7.99 upbm affinity estimate (log intensity, higher = more binding, comparable within an allelic series)"
same,binding signal,[6],"8.87 upbm affinity estimate (log intensity, higher = more binding, comparable within an allelic series)"
CTCAAGTA,binding signal,[1],"12.7 upbm affinity estimate (log intensity, higher = more binding, comparable within an allelic series)"
same,binding signal,[2],"12.7 upbm affinity estimate (log intensity, higher = more binding, comparable within an allelic series)"
same,binding signal,[3],"13.1 upbm affinity estimate (log intensity, higher = more binding, comparable within an allelic series)"
same,binding signal,[4],"12.6 upbm affinity estimate (log intensity, higher = more binding, comparable within an allelic series)"
same,binding signal,[13],"11.8 upbm affinity estimate (log intensity, higher = more binding, comparable within an allelic series)"
same,binding signal,[14],"13.6 upbm affinity estimate (log intensity, higher = more binding, comparable within an allelic series)"
same,binding signal,[5],"13.3 upbm affinity estimate (log intensity, higher = more binding, comparable within an allelic series)"
same,binding signal,[15],"10.8 upbm affinity estimate (log intensity, higher = more binding, comparable within an allelic series)"
same,binding signal,[6],"12.6 upbm affinity estimate (log intensity, higher = more binding, comparable within an allelic series)"
ATACTTGA,binding signal,[1],"12.4 upbm affinity estimate (log intensity, higher = more binding, comparable within an allelic series)"
same,binding signal,[2],"12.6 upbm affinity estimate (log intensity, higher = more binding, comparable within an allelic series)"
same,binding signal,[3],"13 upbm affinity estimate (log intensity, higher = more binding, comparable within an allelic series)"
same,binding signal,[4],"12.5 upbm affinity estimate (log intensity, higher = more binding, comparable within an allelic series)"
same,binding signal,[13],"11.6 upbm affinity estimate (log intensity, higher = more binding, comparable within an allelic series)"
same,binding signal,[14],"13.5 upbm affinity estimate (log intensity, higher = more binding, comparable within an allelic series)"
same,binding signal,[5],"13.2 upbm affinity estimate (log intensity, higher = more binding, comparable within an allelic series)"
same,binding signal,[15],"10.7 upbm affinity estimate (log intensity, higher = more binding, comparable within an allelic series)"
same,binding signal,[6],"12.3 upbm affinity estimate (log intensity, higher = more binding, comparable within an allelic series)"
TAAGTGTA,binding signal,[1],"12.5 upbm affinity estimate (log intensity, higher = more binding, comparable within an allelic series)"
same,binding signal,[2],"12.4 upbm affinity estimate (log intensity, higher = more binding, comparable within an allelic series)"
same,binding signal,[3],"12.8 upbm affinity estimate (log intensity, higher = more binding, comparable within an allelic series)"
same,binding signal,[4],"12.3 upbm affinity estimate (log intensity, higher = more binding, comparable within an allelic series)"
same,binding signal,[13],"11.7 upbm affinity estimate (log intensity, higher = more binding, comparable within an allelic series)"
same,binding signal,[14],"13.4 upbm affinity estimate (log intensity, higher = more binding, comparable within an allelic series)"
same,binding signal,[5],"12.9 upbm affinity estimate (log intensity, higher = more binding, comparable within an allelic series)"
same,binding signal,[15],"10.9 upbm affinity estimate (log intensity, higher = more binding, comparable within an allelic series)"
same,binding signal,[6],"12.4 upbm affinity estimate (log intensity, higher = more binding, comparable within an allelic series)"
